Several values for one entry are separate records, joined by “and”; a condition that tells them apart may be missing. Equal values may be shown once. Out of some 5,500 compounds screened, about 2,000 (36%) were called active. Roughly 18% stayed inconclusive and do not appear here. The list shows a part of the results. Unmarked numbers belong to inactive results. No stated cut-off is given here; in the data, active means normalized growth mostly below about 0.91 (no sharp cut-off); inconclusive means no clear call, values can overlap the other calls; inactive means mostly above about 0.92.
Assay: chemical genetic growth profiling, strain panel (AID 1159580);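 further: tested at 20 µM; growth read once vehicle control cultures reached saturation at 30 °C; 1 = growth at the plate median or of vehicle wells; lower values mean less growth of the strain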
Conditions: S. cerevisiae deletion strains, growth OD

CCOc1nc2cccc(C(=O)OC(C)OC(=O)OC3CCCCC3)c2n1Cc1ccc(-c2ccccc2-c2nn[nH]n2)cc1 (configuration not stated)
normalized growth (locus YAL013W, strain DEP1, active compounds read low): 1
normalized growth (locus YAL021C, strain ccr4, active compounds read low): 1
normalized growth (locus YAL026C, strain drs2, active compounds read low): 1.03
normalized growth (locus YAL030W, strain snc1, active compounds read low): 1.02
normalized growth (locus YBL061C, strain skt5, active compounds read low): 1.01
normalized growth (locus YBR009C, strain hhf1, active compounds read low): 0.998
normalized growth (locus YBR021W, strain FUR4, active compounds read low): 1.03
normalized growth (locus YBR023C, strain chs3, active compounds read low): 1.03
normalized growth (locus YBR171W, strain sec66, active compounds read low): 1.05
normalized growth (locus YBR229C, strain ROT2, active compounds read low): 0.996
normalized growth (locus YBR231C, strain swc5, active compounds read low): 1.01
normalized growth (locus YBR279W, strain paf1, active compounds read low): 1.02
normalized growth (locus YCL011C, strain gbp2, active compounds read low): 1.02
normalized growth (locus YCL016C, strain dcc1, active compounds read low): 1.01
normalized growth (locus YCL029C, strain bik1, active compounds read low): 1.01
normalized growth (locus YCL061C, strain MRC1, active compounds read low): 1.02
normalized growth (locus YCL069W, strain vba3, active compounds read low): 1.05
normalized growth (locus YCR088W, strain abp1, active compounds read low): 1.03
normalized growth (locus YDL005C, strain med2, active compounds read low): 1.03
normalized growth (locus YDL035C, strain GPR1, active compounds read low): 0.977
normalized growth (locus YDL040C, strain nat1, active compounds read low): 1.02
normalized growth (locus YDL074C, strain BRE1, active compounds read low): 0.96
normalized growth (locus YDL101C, strain DUN1, active compounds read low): 0.998
normalized growth (locus YDL134C, strain PPH21, active compounds read low): 1.01
normalized growth (locus YDL185W, strain tfp1, active compounds read low): 0.999
normalized growth (locus YDL192W, strain arf1, active compounds read low): 1
normalized growth (locus YDR001C, strain nth1, active compounds read low): 1.03
normalized growth (locus YDR069C, strain doa4, active compounds read low): 1.04
normalized growth (locus YDR101C, strain arx1, active compounds read low): 1
normalized growth (locus YDR137W, strain rgp1, active compounds read low): 0.824 (active)
normalized growth (locus YDR150W, strain NUM1, active compounds read low): 1.01
normalized growth (locus YDR159W, strain sac3, active compounds read low): 1
normalized growth (locus YDR162C, strain NBP2, active compounds read low): 0.983
normalized growth (locus YDR195W, strain ref2): 0.994
normalized growth (locus YDR297W, strain sur2, active compounds read low): 0.994
normalized growth (locus YDR318W, strain mcm21, active compounds read low): 0.995
normalized growth (locus YDR334W, strain swr1, active compounds read low): 1.03
normalized growth (locus YDR335W, strain msn5, active compounds read low): 1.03
normalized growth (locus YDR388W, active compounds read low): 1
normalized growth (locus YDR392W, strain spt3, active compounds read low): 0.996
normalized growth (locus YDR502C, strain sam2, active compounds read low): 0.997
normalized growth (locus YEL003W, strain gim4, active compounds read low): 1.03
normalized growth (locus YEL037C, strain rad23, active compounds read low): 1.02
normalized growth (locus YEL061C, strain CIN8 (second series), active compounds read low): 1.02
normalized growth (locus YEL061C, strain CIN8, active compounds read low): 1
normalized growth (locus YER015W, strain faa2, active compounds read low): 1.02
normalized growth (locus YER016W, strain bim1, active compounds read low): 1.02
normalized growth (locus YER110C, active compounds read low): 0.997
normalized growth (locus YER111C, strain swi4, active compounds read low): 1.04
normalized growth (locus YER155C, strain BEM2 (second series), active compounds read low): 1.07
normalized growth (locus YER155C, strain BEM2, active compounds read low): 1.01
normalized growth (locus YER167W, strain BCK2, active compounds read low): 0.986
normalized growth (locus YFR010W, strain ubp6, active compounds read low): 1.04
normalized growth (locus YGL078C, strain dbp3, active compounds read low): 1.01
normalized growth (locus YGL086W, strain mad1, active compounds read low): 0.997
normalized growth (locus YGL167C, strain pmr1, active compounds read low): 1.03
normalized growth (locus YGL173C, strain kem1, active compounds read low): 1.03
normalized growth (locus YGL227W, strain vid30, active compounds read low): 1.02
normalized growth (locus YGL240W, strain doc1, active compounds read low): 1.02
normalized growth (locus YGL248W, strain PDE1, active compounds read low): 1.01
normalized growth (locus YGL253W, strain hxk2, active compounds read low): 1.04
normalized growth (locus YGR078C, strain PAC10, active compounds read low): 0.988
normalized growth (locus YGR135W, strain pre9, active compounds read low): 1
normalized growth (locus YGR229C, strain SMI1, active compounds read low): 0.851
normalized growth (locus YGR252W, strain gcn5, active compounds read low): 0.972
normalized growth (locus YHR013C, strain ard1, active compounds read low): 1.03
normalized growth (locus YHR027C, strain rpn1, active compounds read low): 1.01
normalized growth (locus YHR030C, strain SLT2, active compounds read low): 0.996 and 0.96
normalized growth (locus YHR079C, strain IRE1 (second series), active compounds read low): 0.996
normalized growth (locus YHR079C, strain IRE1, active compounds read low): 0.957
normalized growth (locus YHR094C, strain hxt1, active compounds read low): 0.995
normalized growth (locus YHR129C, strain ARP1, active compounds read low): 1.01
normalized growth (locus YHR142W, strain chs7, active compounds read low): 1.04
normalized growth (locus YHR200W, strain rpn10, active compounds read low): 0.998
normalized growth (locus YIL066C, strain RNR3, active compounds read low): 1.01
normalized growth (locus YIL073C, strain SPO22, active compounds read low): 1.07
normalized growth (locus YIL125W, strain kgd1, active compounds read low): 0.989
normalized growth (locus YIR030C, strain dcg1, active compounds read low): 0.996
normalized growth (locus YJL092W, strain hpr5, active compounds read low): 1.03
normalized growth (locus YJL095W, strain BCK1 (second series), active compounds read low): 1.01
normalized growth (locus YJL095W, strain BCK1, active compounds read low): 0.8 and 1.01
normalized growth (locus YJL115W, strain asf1, active compounds read low): 1.04
normalized growth (locus YJL129C, strain trk1, active compounds read low): 1.04
normalized growth (locus YJL134W, strain LCB3, active compounds read low): 1.01
normalized growth (locus YJL154C, strain vps35, active compounds read low): 1.03
normalized growth (locus YJL164C, strain tpk1, active compounds read low): 1.01
normalized growth (locus YJL166W, strain qcr8, active compounds read low): 1.01
normalized growth (locus YJL168C, strain set2, active compounds read low): 0.994
normalized growth (locus YJL187C, strain SWE1 (second series), active compounds read low): 0.997
normalized growth (locus YJL187C, strain SWE1, active compounds read low): 1.01
normalized growth (locus YJR043C, strain POL32, active compounds read low): 0.996
normalized growth (locus YJR066W, strain TOR1, active compounds read low): 0.93

Source: PubChem BioAssay AID1159580 (chemical genetic matrix, 2015)
